Experiment in all cases: qHTS profiling for inhibitors of Plasmodium falciparum proliferation (AID 504749); also: nearly all actives have a fitted effect of over 60% in size
Conditions in all cases: P. falciparum in erythrocytes, SYBR Green DNA, 72 h; series mostly up to 28.7 µM
(In qHTS, concentration-response curves come from the screen itself.)

For one assay, the system named is DIV17. A digest of the protocol:
(§1)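 Readout was DNA-dye fluorescence from lysed cultures, ex 485/em 535 nm. Parasitized red cells had grown 72 h with compound; data scaled between 0.29 uM artemisinin and DMSO wells and corrected using vehicle-only plates.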

The test system of another assay is DIV30. A digest of the protocol:
as §1

For another assay, the system named is ECU. A digest of the protocol: as §1
The test system of a further assay is FAB9. A digest of the protocol: as §1
The test system of a further assay is HB3. A digest of the protocol: as §1
The subject of another assay is JCK. A digest of the protocol:
as §1

A further assay relates to N140. A digest of the protocol:
as §1

The next assay concerns ICS. A digest of the protocol: as §1
The next assay relates to Dd2. A digest of the protocol:
as §1

The next assay relates to GB4. A digest of the protocol:
as §1

Results filed as inconclusive are left out. Activity calls are given as the source filed them. Calls follow the shape of the dose curve; as a rule, active = well fitted inhibition curve with a large enough effect; inconclusive = small, poorly fitted or top-dose-only effect; inactive = flat fitted curve, though single readings scatter.
Potency is read from the fitted curve at half-maximal effect.

With `O=C(O)c1cn(-c2ccc(F)cc2)c2cc(N3CCNCC3)c(F)cc2c1=O`, the Potency entry in the assay on DIV17, with DIV30, in the assay on ECU, in the assay with FAB9, with HB3 and in the assay with JCK was “inactive” throughout. Further, the Potency result with N140 was “inactive”.
Regarding `Cc1c(C(=O)NN2CCCCC2)nn(-c2ccc(Cl)cc2Cl)c1-c1ccc(Cl)cc1`, the Potency is 13.5 µM (active) with DIV17, 12 µM (active) in the assay with DIV30, 11.2 µM (active) with ICS and 8.91 µM (active) in the assay on N140. Besides, the Potency result in the assay on JCK is “inactive”.
`Nc1nc(Cl)nc2c1ncn2[C@H]1C[C@H](O)[C@@H](CO)O1`: the Potency result in the assay with Dd2, in the assay with ECU, with FAB9, with HB3, with ICS and with JCK was “inactive” throughout. Besides, the Potency entry in the assay on N140 was “inactive”.
For `COCCCOc1ccnc(CS(=O)c2nc3ccccc3[nH]2)c1C` (stereo not given), the Potency result with DIV30, in the assay on ECU, with FAB9, in the assay on GB4, in the assay with HB3 and in the assay on JCK was “inactive” each time. In the assay on N140, the Potency result is “inactive”.
In the case of `Cc1nc(Nc2ncc(C(=O)Nc3c(C)cccc3Cl)s2)cc(N2CCN(CCO)CC2)n1`, the Potency in the assay with DIV17 is 13.5 µM (active); with DIV30 it was 13.5 µM (active); with GB4, 15.1 µM (active); with ICS it was 7.08 µM (active); with N140 it was 14.1 µM (active). The Potency entry with FAB9 and with JCK was “inactive” each time.
With `CN(C)C(=O)COC(=O)Cc1ccc(OC(=O)c2ccc(N=C(N)N)cc2)cc1`, the Potency entry with DIV17, in the assay on DIV30, with ECU, in the assay on FAB9, with GB4 and with HB3 was “inactive” in each case. In addition, the Potency entry in the assay with ICS, in the assay on JCK and in the assay with N140 was “inactive” throughout.
On to `C=C(c1ccc(C(=O)O)cc1)c1cc2c(cc1C)C(C)(C)CCC2(C)C`, for which the Potency result in the assay on DIV17, in the assay with DIV30, in the assay with ECU, in the assay on FAB9, with GB4 and in the assay on JCK was “inactive” in each case. Besides, the Potency entry in the assay on N140 was “inactive”. For the same molecule, in the assay on ICS, the Potency was 8.91 µM (active).
As for `CCCCCCCCOc1ccccc1C(=O)Nc1ccc(C(=O)OCC[N+](C)(CC)CC)cc1`, the Potency is 10 µM (active) with ECU, 12 µM (active) in the assay with GB4 and 8.91 µM (active) in the assay with ICS. In addition, the Potency entry in the assay with FAB9 was “inactive”.
For the molecule `COC1=C(OC)C(=O)C(CCCCCCCCCCO)=C(C)C1=O`, the Potency entry with DIV30, with Dd2, in the assay on ECU, with FAB9, in the assay with HB3 and in the assay on ICS was “inactive” each time. Besides, the Potency entry in the assay on JCK and in the assay with N140 was “inactive” each time.
`Cc1cc(=O)c2c(O)c3c(O)cc(=O)c4c3c3c(cc(O)c1c23)C(C)(C)C=4O`: the Potency is 2.69 µM (active) in the assay with DIV17; 1.26 µM (active) in the assay with Dd2; 2 µM (active) with ECU; 2.13 µM (active) in the assay on GB4; 2 µM (active) in the assay with HB3; 0.355 µM (active) in the assay with ICS. Moreover, the Potency in the assay on N140 was 1 µM (active). In the assay on FAB9, the Potency result is “inactive”.
For `CC[C@]1(O)C[C@H]2CN(CCc3c([nH]c4ccccc34)[C@@](C(=O)OC)(c3cc4c(cc3OC)N(C=O)[C@H]3[C@@](O)(C(=O)OC)[C@H](OC(C)=O)[C@]5(CC)C=CCN6CC[C@]43[C@@H]65)C2)C1`, the Potency in the assay with DIV30 was 3.38 µM (active); with Dd2, 0.199 µM (active); with HB3, 0.447 µM (active); in the assay with ICS, 0.1 µM (active); in the assay with N140, 3.55 µM (active).
In the case of `O=c1oc2cc(O)ccc2s1`, the Potency entry in the assay on DIV30, in the assay on Dd2, with ECU, in the assay on FAB9, with HB3 and with JCK was “inactive” in each case. In the assay with N140, the Potency entry was “inactive”.
In the case of `O=C(O)CCNC(=O)c1ccc(N=Nc2ccc(O)c(C(=O)O)c2)cc1`, the Potency entry with DIV17, in the assay with DIV30, with ECU, in the assay on FAB9, in the assay with GB4 and in the assay with ICS was “inactive” in each case. The Potency result in the assay with JCK and with N140 was “inactive” in each case.
`Cc1cc(C2CCCCC2)n(O)c(=O)c1`: in the assay with Dd2, the Potency result was “inactive”. The Potency is 3.55 µM (active) in the assay with FAB9, 6.42 µM (active) in the assay with GB4 and 3.55 µM (active) in the assay with ICS.
On to `CCCCN(CCCC)CCC(O)c1cc2c(Cl)cc(Cl)cc2c2cc(C(F)(F)F)ccc12` (stereo not given), for which the Potency with DIV30 is 0.0102 µM (active); with Dd2, 0.0028 µM (active); in the assay on ECU, 0.0079 µM (active); with FAB9 it was 0.0112 µM (active); in the assay on HB3 it was 0.0063 µM (active); in the assay on ICS, 0.0006 µM (active). Moreover, the Potency with JCK was 10 µM (active); in the assay on N140, 0.0032 µM (active).
Consider `O=C1CCc2ccc(OCCCCN3CCN(c4cccc(Cl)c4Cl)CC3)cc2N1`, for which the Potency result in the assay on DIV17, in the assay on DIV30, in the assay with FAB9, with GB4 and in the assay with JCK was “inactive” each time. The Potency with ICS was 11.2 µM (active).
`Nc1ccn([C@@H]2O[C@H](CO)[C@@H](O)C2O)c(=O)n1` (stereo not given in full): the Potency result in the assay with DIV17, with Dd2, in the assay on ECU, in the assay with FAB9, in the assay with GB4 and in the assay on HB3 was “inactive” in each case. Besides, the Potency result in the assay with ICS, with JCK and in the assay on N140 was “inactive” throughout.
With `CCc1nc(N)nc(N)c1-c1ccc(Cl)cc1`, the Potency entry in the assay on Dd2, in the assay on JCK and with N140 was “inactive” each time. The Potency was 0.0501 µM (active) with ECU, 0.0501 µM (active) in the assay with FAB9, 0.019 µM (active) with GB4 and 11.2 µM (active) in the assay with HB3.
For the molecule `COc1cc(OC)c(C(=O)CCCN2CCCC2)c(OC)c1`, the Potency result with DIV30, in the assay on Dd2, with ECU, in the assay with FAB9, in the assay on GB4 and in the assay with HB3 was “inactive” throughout. Further, the Potency result with ICS, in the assay on JCK and with N140 was “inactive” each time.
As for `CCCCC(CC)COC(=O)C(C#N)=C(c1ccccc1)c1ccccc1` (stereo not given), the Potency result in the assay on DIV17, with DIV30, in the assay on FAB9, in the assay with JCK and with N140 was “inactive” each time. The Potency in the assay on ECU is 8.91 µM (active).
`CC1=C(C)C(=O)C(C(CCCCCC(=O)O)c2ccccc2)=C(C)C1=O` (stereo not given): the Potency result in the assay on Dd2, in the assay on ECU, in the assay on FAB9, in the assay on HB3, with ICS and in the assay on JCK was “inactive” each time.
Consider `O=C(OC1C[C@H]2CC[C@@H](C1)[N+]21CCCC1)C(O)(c1ccccc1)c1ccccc1` (stereo not given in full), for which the Potency is 4.78 µM (active) in the assay on DIV30, 0.0891 µM (active) in the assay with Dd2, 5.01 µM (active) with ECU and 4.26 µM (active) in the assay with GB4. Also, in the assay with JCK, the Potency entry was “inactive”.
As for `Cc1cc(=O)oc2cc(O)ccc12`, the Potency result in the assay with DIV17, with DIV30, with FAB9 and in the assay with GB4 was “inactive” throughout. Further, the Potency in the assay with JCK was 2 µM (active).

The values above are taken from PubChem BioAssay (NCATS).
